From PubChem BioAssay (NCI) come the findings set out here.

About 83,000 compounds went through this panel and 20% of them were active in at least one assay; those are over-represented in the sample as a whole.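 Interpretation: 100, growth as untreated; towards 0, rising growth inhibition; 0, no net growth; 0 to -100, cell death. Compounds scoring below 10 were considered active.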 Values without a mark were called inactive.

The test system of the assay is MDA-MB-468 breast. Kind of assay: NCI-60 one-dose screen, 48 h (100 = growth as untreated, 0 = no growth, -100 = all killed). Conditions: 10 µM unless noted.
Regarding `COc1cc(Cl)ccc1C`, the growth was 64.9%. The same measure for `C/C(=N\O)c1ccc(NC(=O)CSc2nnc(-c3cc(-c4ccc(S(N)(=O)=O)cc4)nc4ccccc34)n2-c2ccccc2)cc1`: 63.1%; for `c1ccc(CNc2ncnc3scc(-c4cccs4)c23)nc1`: 12%.
